HT1080-NT tox – qHTS for induction of synthetic lethality in tumor cells producing 2HG: qHTS for the HT-1080-NT fibrosarcoma cell line; HT-1080-NT fibrosarcoma viability, CellTiter-Glo ATP luminescence, 48 h; AID 686970, 2013; 360,000 compounds, 1.6% hits; Potency, µM (highest dose often 46.1 µM), usual class: cytotoxic;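 further: NT is the 2HG producing partner of a matched IDH1 knockdown line; nearly all actives have a fitted effect of over 55% in size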
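Viability by CellTiter-Glo luminescence after 48 h compound exposure at 37C of HT-1080-NT cells (750/well, RPMI, 5% FBS). % activity scaled between DMSO wells and medium-only wells, then curve-fitted and categorized by curve class.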
ATXN2 expr inh – Primary qHTS for Inhibitors of ATXN expression; HEK-293 ATXN2-luciferase reporter, luminescence, 24 h; Potency, µM (top dose mostly 57 µM), actives largely listed as inhibitors; 360,000 compounds, 0.72% hits; AID 1745845, 2022; further: nearly all actives have a fitted effect of over 55% in size
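qHTS (up to 57 uM final) was run with 24 h compound exposure of reporter cells at 37 °C. Each well was multiplexed: SteadyGlo luminescence measured ATXN2-luciferase expression after a fluorogenic Gly-Phe-AFC viability readout (25 uM final).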
ATXN viability – Viability Counterscreen for Primary qHTS for Inhibitors of ATXN expression; S2 cells (HEK-293 line with an ATXN2-luciferase reporter) viability, CellTiter-Fluor protease fluorescence, 24 h; 400,000 compounds, 0.49% hits; Potency, µM (highest dose often 56.7 µM), hits mostly cytotoxic; further: nearly all actives have a fitted effect of over 40% in size
KB-V1 MDR tox – qHTS assay for MDR1-selective chemotherapeutics: Primary screen using the drug-selected MDR subline cells KB-V1. Potency, µM (titrated, usually from 46.1 µM), usual class: cytotoxic. AID 1347076, 2019. 400,000 compounds, 3.4% hits. KB-V1 MDR cells viability, CellTiter-Glo, 72 h; further: nearly all actives have a fitted effect of over 60% in size
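Drug-selected KB-V1 cells, grown in DMEM lacking phenol red with 10% FBS, receive compound titrations; after three days at 37 degrees C, surviving cell ATP is quantified by CellTiter-Glo luminescence and responses normalized and curve-fitted.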
KB-3-1 tox – qHTS assay for MDR1-selective chemotherapeutics: Primary screen using the parental adenocarcinoma cell KB-3-1; KB-3-1 viability, CellTiter-Glo ATP luminescence, 72 h; Potency, µM (highest dose often 46.1 µM), usual class: cytotoxic; 400,000 compounds, 1.4% hits; AID 1347075, 2019; further: nearly all actives have a fitted effect of over 60% in size
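Parental KB-3-1 viability, qHTS format: 72 h compound exposure, 37 °C; CellTiter-Glo; media-only wells and DMSO plates as controls; concentration-effect fits on corrected data.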
HT1080 IDH1KD tx – qHTS for induction of synthetic lethality in tumor cells producing 2HG: qHTS for the HT-1080-IDH1KD cell line; HT-1080 IDH1 knockdown viability, ATP luminescence, 48 h; AID 686971, 2013; 360,000 compounds, 2% hits; Potency, µM (doses to about 46.1 µM), actives largely listed as cytotoxic
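Using the IDH1-knockdown HT-1080 line run in the same batch and compound series as the NT line, viability after 48 h at 37 °C was determined by CellTiter-Glo luminescence and expressed as % activity.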
Large screens that a line does not name were inactive. Shown are actives, neighbours in structure and some others; about 6.2% of the full set was active somewhere. The call rests on the fitted dose curve; in most records, active means well fitted curve in the direction sought with a large enough effect; inconclusive means small, poorly fitted or top-dose-only effect, or another doubt; inactive means no such curve, though single readings can be large; an effect the other way counts as inactive or inconclusive.

CCC(COC(=O)Nc1cccc(C)c1C)NC(=O)OCC(C)C (stereo unspecified)	KB-V1 MDR tox 9.2µM
CCS(=O)(=O)NC(=O)C1(C)CCN1C(=O)Cc1ccc(Cl)cc1Cl (stereo unspecified)	none
CCOc1cc(CNCc2ccccn2)cc(Cl)c1OCC	none
C#CCOCCOCCOCCNc1nc(N2CCOCC2)nc(N2CCN(C(=O)CCCCCCCCCCNC(=O)[C@H]([C@@H](C)CC)n3cc(CCCCN=C(N)N)nn3)CC2)n1	none
COCc1c(C(=O)NC2CCCCCC2)cnn1-c1nccc(-c2cc(C)sc2C)n1	none (no result: HT1080-NT tox, ATXN2 expr inh, KB-V1 MDR tox, KB-3-1 tox, HT1080 IDH1KD tx)
COC(=O)CSC1=NS(=O)(=O)c2ccccc21	ATXN2 expr inh inconclusive, ATXN viability inconclusive, HT1080 IDH1KD tx inconclusive
Cc1cccc(-n2c(SCC(=O)NCc3ccc4c(c3)OCO4)nc3ccccc3c2=O)c1	ATXN viability inconclusive
COc1ccc(C2NC(=O)NC3=C2CCc2ccccc23)cc1 (stereo unspecified)	HT1080-NT tox 14.6µM, KB-V1 MDR tox 13µM, KB-3-1 tox 18.4µM, HT1080 IDH1KD tx 18.4µM
CC(CN1CCN(CC(C)C(=O)c2ccccc2)CC1)C(=O)c1ccccc1 (stereo unspecified)	none
Cc1ccccc1NCc1nc2ccccc2n1CCOc1ccccc1	ATXN viability inconclusive, KB-V1 MDR tox inconclusive, KB-3-1 tox 15µM (no result: HT1080-NT tox, HT1080 IDH1KD tx)
CN(CC(O)CON=C1c2ccccc2-c2ccccc21)S(=O)(=O)c1ccc(Br)cc1 (stereo unspecified)	HT1080-NT tox inconclusive, ATXN2 expr inh inconclusive, KB-V1 MDR tox 18.4µM, KB-3-1 tox inconclusive, HT1080 IDH1KD tx inconclusive
CC(=O)Oc1ccc(C2=NN(c3ccccc3)C(c3ccccc3)C2)cc1 (stereo unspecified)	HT1080-NT tox 16µM, KB-V1 MDR tox inconclusive, KB-3-1 tox inconclusive, HT1080 IDH1KD tx inconclusive (no result: ATXN2 expr inh)
CN(C(=O)CSc1ncnc2sccc12)C1CCCCC1	KB-V1 MDR tox 5.2µM
O=C(Nc1ccc(C(O)(C(F)(F)F)C(F)(F)F)cc1)c1ccc(Cl)c([N+](=O)[O-])c1	HT1080-NT tox inconclusive, ATXN2 expr inh inconclusive, ATXN viability inconclusive, KB-V1 MDR tox inconclusive, KB-3-1 tox inconclusive, HT1080 IDH1KD tx 23µM
O=P(Cc1ccccc1)(c1ccccc1)c1ccccc1	ATXN viability inconclusive, KB-V1 MDR tox inconclusive
COc1ccc(C(=O)OCc2cc(C)ccc2C)cc1S(=O)(=O)N1CCCC1	KB-V1 MDR tox 5.2µM
O=C(CCS(=O)(=O)Cc1ccccc1)N1CCc2ccccc2C1	KB-V1 MDR tox 16µM
CC(C)C[C@H]1CN=C(Nc2ccccc2)N1CCCC1CCCCC1	ATXN2 expr inh 25.1µM (no result: ATXN viability)
COc1ccc(OC)c(/C=N\NC(=O)c2ccc(-c3ccccc3)cc2)c1	none
Cc1ccc2[nH]c(=O)c(-c3nc4ccccn4c3NCc3ccco3)cc2c1	HT1080-NT tox inconclusive, KB-V1 MDR tox 8.2µM, HT1080 IDH1KD tx inconclusive
O=C1NC2=C(C(=O)c3ccccc32)C(c2ccccc2)N1 (stereo unspecified)	KB-V1 MDR tox inconclusive
O=c1[nH]c2ccccc2nc1N1CCOCC1	HT1080-NT tox inconclusive
OC(c1ccccc1)(c1ccccc1)C1CCN(CCCOc2ccc3c(c2)CCCC3)CC1	HT1080-NT tox 15µM, ATXN2 expr inh 18µM, ATXN viability 25µM, KB-V1 MDR tox 21µM, KB-3-1 tox inconclusive, HT1080 IDH1KD tx 13µM
Cc1cc(C)cc(-n2ccnc(NCc3ccc(F)cc3)c2=O)c1	none (no result: HT1080-NT tox, HT1080 IDH1KD tx)
O=C(NCCN1CCC(n2c(=O)[nH]c3ccccc32)CC1)c1ccc(Cl)cc1	HT1080-NT tox inconclusive
CCOc1ccccc1/C=C/c1onc(C)c1S(=O)(=O)N1CCC(C(=O)NC(C)(C)C)CC1	none (no result: ATXN2 expr inh)
COc1ccc(/C=N/NC(=O)c2cccc([N+](=O)[O-])c2)cc1OS(=O)(=O)c1ccccc1	none
Oc1ccc(CN2CCN(Cc3ccccc3)CC2)c2cccnc12	HT1080-NT tox inconclusive, KB-3-1 tox inconclusive
COc1ccc(CCn2c3c(c(=O)[nH]c2=S)CN(Cc2ccccc2)CN3)cc1OC	none (no result: ATXN2 expr inh, ATXN viability, KB-V1 MDR tox, KB-3-1 tox)
COc1ccc(NC(=S)Nc2ccc3nsnc3c2)cc1	KB-V1 MDR tox 18µM, HT1080 IDH1KD tx inconclusive (no result: ATXN viability)
Cc1cc(C(=O)Nc2cccc(-c3nc(CNC(=O)c4ccccc4C(F)(F)F)c(C)o3)c2)c(C)o1	none (no result: HT1080-NT tox, ATXN2 expr inh, KB-V1 MDR tox, KB-3-1 tox, HT1080 IDH1KD tx)
Nc1nnnn1/N=C/C(Br)=C/c1ccccc1	ATXN2 expr inh 25µM, ATXN viability 14µM, KB-V1 MDR tox inconclusive, KB-3-1 tox inconclusive, HT1080 IDH1KD tx 9.2µM
CCCc1nc2ccc(Cl)cn2c1Cc1ccccc1	none
CCCCCCCCCC(=O)N[C@@H](Cc1c[nH]c2ccccc12)C(=O)N[C@H](CC(N)=O)C(=O)N[C@@H](CC(=O)O)C(=O)N[C@@H]1C(=O)NCC(=O)N[C@@H](CCCN)C(=O)N[C@@H](CC(=O)O)C(=O)N[C@H](C)C(=O)N[C@@H](CC(=O)O)C(=O)NCC(=O)N[C@H](CO)C(=O)N[C@@H]([C@@H](C)CC(=O)O)C(=O)N[C@@H](CC(=O)c2ccccc2N)C(=O)O[C@@H]1C	none (no result: HT1080-NT tox, ATXN viability, KB-V1 MDR tox, KB-3-1 tox, HT1080 IDH1KD tx)
O=[N+]([O-])c1ccc(Sc2cccc3cccnc23)c([N+](=O)[O-])c1	HT1080-NT tox inconclusive, ATXN2 expr inh inconclusive, ATXN viability 6.3µM, KB-3-1 tox inconclusive
COc1cc(OC)cc(-c2nc3nc(C)c(CCC(=O)Nc4ccc(C)cc4C)c(C)n3n2)c1	none (no result: HT1080-NT tox, HT1080 IDH1KD tx)
COCCNc1nc(NCCOc2ccccc2Cl)c2sc(-c3ccccc3)cc2n1	HT1080-NT tox inconclusive, ATXN viability inconclusive, HT1080 IDH1KD tx inconclusive
CCN(C(=O)c1cnc(N2CCOCC2)c2ccccc12)c1cc(C)ccc1C	none (no result: HT1080-NT tox, ATXN2 expr inh, ATXN viability, HT1080 IDH1KD tx)
CCCn1c(=S)[nH]c2cc(C(=O)N3CCc4ccccc43)ccc2c1=O	KB-V1 MDR tox 2.3µM, KB-3-1 tox inconclusive

Source: PubChem BioAssay
